{"source": "PubChem BioAssay (Tox21)", "note": "Results filed as inconclusive are left out. The source made the active and inactive calls. Calls come from the whole dose curve; as a rule, active = well fitted inhibition curve with a large enough effect in the signal ratio in the repeat runs (not every such curve was filed as active); inconclusive = weak or mixed curves, or effect the other way; inactive = no such curve, though single readings can be large or run the other way; the % refers to the signal ratio. % is set by controls: 0 for no effect and ±100 for the full control effect; potency is the fitted concentration of half-maximal effect.", "data": [{"target": "Glucocorticoid receptor (Homo sapiens) (UniProt P04150)", "sequence (P04150 whole entry, looked up)": "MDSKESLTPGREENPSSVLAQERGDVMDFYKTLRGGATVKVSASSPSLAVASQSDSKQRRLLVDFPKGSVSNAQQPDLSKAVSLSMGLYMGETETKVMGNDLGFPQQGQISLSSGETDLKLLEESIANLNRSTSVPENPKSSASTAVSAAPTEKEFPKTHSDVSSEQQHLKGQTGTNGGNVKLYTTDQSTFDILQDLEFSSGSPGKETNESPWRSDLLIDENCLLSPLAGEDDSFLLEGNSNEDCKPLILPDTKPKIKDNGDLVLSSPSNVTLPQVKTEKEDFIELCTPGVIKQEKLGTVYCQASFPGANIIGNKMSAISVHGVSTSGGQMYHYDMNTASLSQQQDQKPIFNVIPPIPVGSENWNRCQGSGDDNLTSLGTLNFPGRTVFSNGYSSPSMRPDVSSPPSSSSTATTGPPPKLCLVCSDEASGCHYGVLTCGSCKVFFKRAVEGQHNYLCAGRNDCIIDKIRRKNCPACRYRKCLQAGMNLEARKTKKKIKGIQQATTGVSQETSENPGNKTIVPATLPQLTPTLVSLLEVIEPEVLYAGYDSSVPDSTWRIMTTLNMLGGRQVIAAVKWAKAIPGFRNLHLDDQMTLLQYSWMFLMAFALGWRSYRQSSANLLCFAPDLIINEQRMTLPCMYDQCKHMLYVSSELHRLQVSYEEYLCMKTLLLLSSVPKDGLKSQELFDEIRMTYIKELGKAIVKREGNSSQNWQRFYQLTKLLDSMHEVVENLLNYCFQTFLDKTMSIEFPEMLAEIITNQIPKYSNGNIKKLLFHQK", "experiment": "qHTS assay to identify small molecule antagonists of the glucocorticoid receptor (GR) signaling pathway (AID 720692)", "settings": "GR-bla HeLa, beta-lactamase FRET ratio, dexamethasone-stimulated, 18 h; series mostly up to 58.5 µM; activity change, negative = inhibition: at the top concentration", "excerpt": "U.S. Tox21 Program National Center for Advancing Translational Sciences [NCATS] NIH Chemical Genomics Center [NCGC] U.S. Environmental Protection Agency [EPA] National Institutes of Environmental Health Sciences [NIEHS] National Toxicology Program [NTP] U.S. Food and Drug Administration [FDA] Tox21 Assay Overview: The Glucocorticoid receptor (GR) is one of the members of the nuclear receptor family of ligand-dependent transcription factors. GR plays a critical role in carbohydrate, protein and lipid metabolisms and programmed cell death. CellSensor GR-bla HeLa cell line (Invitrogen) contains a beta-lactamase reporter gene under the control of the glucocorticoid response element stably integrated into HeLa cells, a cervical cancer cell line that expresses glucocorticoid receptor. The activation of the reporter gene under culture conditions can be detected by fluorescence intensity. This cell line has been used to screen the Tox21 10K compound library and to identify the compounds that inhibit the GR signaling.\nTox21 Assay Protocol Summary: The GR-bla HeLa cells were dispensed at 1500 cells/5 ul/well in 1536-well black wall/clear bottom plates using a Multidrop Combi (ThermoFisher Scientific, Waltham, MA) dispenser. After the assay plates were incubated at a 37 C/5% CO2 incubator for 4 hours, 23 nL of compounds dissolved in DMSO, positive controls or DMSO only was transferred to the assay plate by a pintool station (Kalypsys, San Diego, CA), followed by addition of 1 uL of dexamethasone (5 nM, final concentration in the well). The plates were incubated at 37 C for 18 hours. After 1 uL of LiveBLAzerTM B/G FRET substrate was added using a Flying Reagent Dispenser (Aurora Discovery, San Diego, CA), the plates were incubated at room temperature for 2 hours, and fluorescence intensity was measured by an Envision plate reader (PerkinElmer, Shelton, CT).", "values": [{"smiles": "O=C(O)C(F)(F)C(F)(F)C(F)(F)C(F)(F)C(F)(F)C(F)(F)C(F)(F)C(F)(F)C(F)(F)F", "activity change, negative = inhibition": "23.5% (inactive)"}, {"smiles": "CC(=O)CCC(C)=O", "activity change, negative = inhibition": "2.27% [at 78.9 µM] (inactive)"}, {"smiles": "O=[Se]=O", "activity change, negative = inhibition": "0.557% (inactive)"}, {"smiles": "O=C(C(Cl)(Cl)Cl)C(Cl)(Cl)Cl", "activity change, negative = inhibition": "-2.09% [at 78.9 µM] (inactive)"}, {"smiles": "CCCN(CC1CC1)c1c([N+](=O)[O-])cc(C(F)(F)F)cc1[N+](=O)[O-]", "activity change, negative = inhibition": "-23.9% (inactive)"}, {"smiles": "c1ccoc1", "activity change, negative = inhibition": "-17.8% (inactive)"}, {"smiles": "O=C(N[C@H](c1ccccc1)[C@@H]1CN2CCC1CC2)c1c(Cl)ccc(C(F)(F)F)c1Cl", "activity change, negative = inhibition": "-16.8% [at 78.9 µM] (inactive)"}, {"smiles": "NCC(CC(=O)O)c1ccc(Cl)cc1", "note": "(stereo not given)", "activity change, negative = inhibition": "11% (inactive)"}, {"smiles": "Brc1ccccc1", "activity change, negative = inhibition": "-4.64% (inactive)"}, {"smiles": "C[C@@H]1CC[C@H]2[C@@H](C)C(=O)O[C@@H]3O[C@@]4(C)CC[C@@H]1[C@]32OO4", "activity change, negative = inhibition": "-19.5% (inactive)"}, {"smiles": "CCCCCC[N+](=O)[O-]", "activity change, negative = inhibition": "0% [at 78.9 µM] (inactive)"}, {"smiles": "Nc1nc(N)nc(N)n1", "activity change, negative = inhibition": "0.288% [at 78.9 µM] (inactive)"}, {"smiles": "CCCC(Cn1cncn1)c1ccc(Cl)cc1Cl", "note": "(stereo not given)", "Potency": "49 µM (active)"}, {"smiles": "CCOP(O)OCC", "activity change, negative = inhibition": "14.8% (inactive)"}, {"smiles": "CC(=O)C(C)(C)C", "activity change, negative = inhibition": "-16% [at 78.9 µM] (inactive)"}, {"smiles": "O=[N+]([O-])c1cc(C(F)(F)F)cc([N+](=O)[O-])c1Cl", "activity change, negative = inhibition": "1.04% [at 78.9 µM] (inactive)"}, {"smiles": "C/C=C/C=O", "activity change, negative = inhibition": "20.2% (inactive)"}, {"smiles": "CCOc1nc(F)cc2nc(S(=O)(=O)Nc3c(Cl)cccc3Cl)nn12", "activity change, negative = inhibition": "-14.7% (inactive)"}, {"smiles": "CC(Cl)C(C)Cl", "note": "(stereo not given)", "activity change, negative = inhibition": "-6.01% (inactive)"}, {"smiles": "Brc1ccc(Oc2ccccc2)cc1", "Potency": "inactive"}, {"smiles": "COc1cc(Cl)c(OC)cc1Cl", "activity change, negative = inhibition": "4.28% (inactive)"}, {"smiles": "CCCCOC(=O)c1ccccc1C(=O)OCc1ccccc1", "activity change, negative = inhibition": "-14.9% (inactive)"}, {"smiles": "Clc1ccc(C(OCCN2CCCCC2)c2ccccc2)cc1", "note": "(stereo not given)", "activity change, negative = inhibition": "25.6% [at 27 µM] (inactive)"}, {"smiles": "COP(=S)(OC)Oc1ccc([N+](=O)[O-])cc1Cl", "activity change, negative = inhibition": "11.2% (inactive)"}, {"smiles": "COC(=O)C(Cl)C(=O)OC", "activity change, negative = inhibition": "-0.388% (inactive)"}, {"smiles": "c1ccc(CN2CCNCC2)cc1", "activity change, negative = inhibition": "-6.06% [at 216 µM] (inactive)"}, {"smiles": "S=C=NCc1ccccc1", "activity change, negative = inhibition": "-3.31% [at 78.9 µM] (inactive)"}, {"smiles": "C=CC[C@]1(O)CC[C@H]2[C@@H]3CCC4=CC(=O)CCC4=C3C=C[C@@]21C", "Potency": "0.301 µM (active)"}, {"smiles": "CCCCCCCCOC(=O)c1ccc(C(=O)OCCCCCCCC)c(C(=O)OCCCCCCCC)c1", "activity change, negative = inhibition": "5.01% [at 78.9 µM] (inactive)"}, {"smiles": "O=C(O)CC(Cl)C(=O)O", "note": "(stereo not given)", "activity change, negative = inhibition": "-0.391% [at 78.9 µM] (inactive)"}, {"smiles": "CCCN(CCC)c1c([N+](=O)[O-])cc(S(C)(=O)=O)cc1[N+](=O)[O-]", "activity change, negative = inhibition": "18.5% (inactive)"}, {"smiles": "CC(=O)[C@H]1CC[C@H]2[C@@H]3CC[C@H]4C[C@](C)(O)CC[C@]4(C)[C@H]3CC[C@]12C", "activity change, negative = inhibition": "-11.7% (inactive)"}, {"smiles": "O=C1CN=C(c2ccccc2)c2cc(Cl)ccc2N1CC1CC1", "Potency": "45.8 µM (active)"}, {"smiles": "COC1=CC(=O)O[C@@H](CCc2ccccc2)C1", "activity change, negative = inhibition": "-1.53% [at 78.9 µM] (inactive)"}, {"smiles": "CC(C)(Cl)[N+](=O)[O-]", "activity change, negative = inhibition": "28.9% [at 78.9 µM] (inactive)"}, {"smiles": "COC(N)=O", "activity change, negative = inhibition": "-2.55% (inactive)"}, {"smiles": "COc1c(C(C)(C)C)cc([N+](=O)[O-])c(C)c1[N+](=O)[O-]", "activity change, negative = inhibition": "4.07% (inactive)"}, {"smiles": "CCOC(=O)COc1cc(-c2nn(C)c(OC(F)F)c2Cl)c(F)cc1Cl", "activity change, negative = inhibition": "1.66% (inactive)"}, {"smiles": "COC(=O)C(Br)CBr", "note": "(stereo not given)", "activity change, negative = inhibition": "-0.17% (inactive)"}, {"smiles": "Cn1sc(Cl)cc1=O", "activity change, negative = inhibition": "10.2% (inactive)"}]}]}
